We go through five compounds from PubChem BioAssay AID1498 (National Center for Advancing Translational Sciences (NCATS), 2009).

A short description of the assay: Confirmation Concentration-Response Assay for Modulators of Lamin A Splicing. As to conditions: HeLa lamin A splicing GFP/RFP minigene, Acumen, 48 h; RFP activity: RFP channel at top concentration, at 46.1 µM; ratio activity: GFP/RFP ratio at top concentration, at 46.1 µM; series mostly up to 46.1 µM. In a few lines:
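Splicing correction read as ratio of GFP (500-530 nm) to DsRed2 (575-640 nm) object intensity by Acumen cytometry, after 48 h compound treatment of stable HeLa reporter cells (600/well) in 2% FBS medium.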

Records with an inconclusive call do not appear. Activity calls are given as the source filed them. Calls come from the whole dose curve.

`C/C(=N\NC(=O)C(c1ccncc1)N1CCOCC1)c1ccc(Br)cc1` (stereo not given): the RFP activity amounted to 7.84%, the result was inactive and the ratio activity is -18.1%.
On the same counts, the results for `Cc1noc(C)c1-c1ccc2ncnc(NCc3cccc(-c4ccccc4)c3)c2c1` are 22.9%, “inactive” and -27.8%.
For the compound `Cc1ccc(S(=O)(=O)N(CC(=O)Nc2ccccc2C(=O)O)c2cccc(Cl)c2C)cc1`, the RFP activity stood at 26.8%, the outcome was inactive and the ratio activity was -14.3%.
On the same counts, the results for `CC(=O)Nc1ccc(-c2csc(NC(=O)C3CCN(S(=O)(=O)c4cccs4)CC3)n2)cc1` are 16.5%, “inactive” and -13.5%.
In the same order, the values of `Cc1cc(Nc2ccccc2)nc2cc(O)ccc12` are 11.6%, “inactive” and -18.8%.
